Most compounds without a hit are left out; they make up all but 11% or so of the library.
AMA1-RON2 inh: qHTS for Inhibitors of AMA1-RON; Towards Development of Antimalarial Drug Lead: Primary Screen | Plasmodium falciparum AMA1 (3D7) - RON2 peptide interaction | AlphaScreen AMA1-biotinylated RON2 peptide binding | Potency, µM (highest dose often 58.2 µM), usual class: inhibitors | actives 0.2% (n = 360,000); also: nearly all actives have a fitted effect of over 45% in size
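AMA1 (3D7) with his tag at 25 nM final met compounds first, then biotinylated RON2 peptide at 25 nM; detection used donor plus acceptor beads, 10 µg/mL apiece, read by AlphaScreen after 30 min at room temperature.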
Pf growth 96h: Primary qHTS for delayed death inhibitors of the malarial parasite plastid, 96 hour incubation. P. falciparum luciferase reporter growth, 96 h. Potency, µM (doses to about 28.7 µM), hits mostly inhibitors. actives 6.9% (n = 320,000)
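Erythrocytes infected with luciferase-expressing P. falciparum were dispensed at 2% hematocrit and 0.05% parasitemia (final), then incubated with compounds 96 hours at 37 C in 5% CO2. Luminescence after detection reagent addition reported growth.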
HCV inhibitor: qHTS Assay for Inhibitors of Hepatitis C Virus (HCV); Huh7.5.1 HCVcc-Cre infection, luciferase reporter, 44 h; Potency, µM (doses to about 41.8 µM), actives largely listed as inhibitors; actives 3.4% (n = 340,000)
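Infectious HCVcc-Cre (~0.5 moi) was added to cells just after compound, with cells seeded 4 h earlier at 1,000 per well. Luciferase activity after 44 h culture reported infection; substrate was incubated 15 min at room temperature before reading.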
Pf growth 48h: Primary qHTS for delayed death inhibitors of the malarial parasite plastid, 48 hour incubation; actives 5.9% (n = 310,000); P. falciparum luciferase growth in erythrocytes, 48 h; AID 504832, 2011; Potency, µM (titrated, usually from 28.7 µM), actives largely listed as inhibitors
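Read-out is firefly luciferase luminescence from an integrated reporter in P. falciparum, so falling signal marks reduced parasite growth. Infected erythrocytes were at 2% hematocrit and 0.1% parasitemia (final) in Albumax-supplemented RPMI 1640.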
Each line names hits and unclear results; the compound was inactive in the other large screens; ! = not confirmed by another sample. Calls follow the shape of the dose curve; as a rule, active = well fitted curve in the direction sought with a large enough effect; inconclusive = small, poorly fitted or top-dose-only effect, or another doubt; inactive = no such curve, though single readings can be large; an effect the other way counts as inactive or inconclusive.

O=C(Nc1ccc(N2CCOCC2)cc1N1CCOCC1)c1ccc(F)cc1	none (no result: Pf growth 96h, Pf growth 48h)
O=C(CN1C(=O)NC(c2ccccc2)(c2ccccc2)C1=O)N1CCN(c2ccc(F)cc2)CC1	Pf growth 96h inconclusive, HCV inhibitor inconclusive, Pf growth 48h 12µM
Cc1noc(C)c1CSCC(=O)N1CCN(c2ccc(F)cc2)CC1	HCV inhibitor inconclusive
O=CN1Cc2[nH]c3ccccc3c2N(c2ccc(Cl)cc2)C1=O	Pf growth 96h 9.3µM (no result: Pf growth 48h)
O=c1cc(CSc2ccccc2)[nH]c2ccccc12	HCV inhibitor inconclusive, Pf growth 48h 10µM
CN1CCCC(C)(C(=O)Nc2ccc(-n3cccc3)cc2)C1 (stereo not given)	none (no result: Pf growth 96h, HCV inhibitor, Pf growth 48h)
CCCCn1c(O)c(/C=N/N2CCCCC2c2cccnc2)c(=O)[nH]c1=S (stereo not given)	Pf growth 96h inconclusive
COc1ccc(C2c3[nH]c4ccccc4c3C[C@H]3C(=O)N(c4ccccc4C(=O)NCCN4CCOCC4)C(=O)N23)cc1 (stereo not given in full)	Pf growth 96h inconclusive, Pf growth 48h 13µM
CC(=O)c1c(C)oc2ccc(N(C(=O)C3CCCCC3)S(=O)(=O)c3cc([N+](=O)[O-])ccc3C)cc12	Pf growth 96h 3.7µM, HCV inhibitor inconclusive
Cc1ccc(S(=O)(=O)N2CCCCC2)cc1NC(=O)c1ccccc1Cl	HCV inhibitor inconclusive (no result: Pf growth 96h, Pf growth 48h)
COC(=O)CNC(=O)Cn1nc(C)c([N+](=O)[O-])c1C	none
CCOc1ccc(CSc2nc(C)cc(COC)c2C#N)cc1OCC	HCV inhibitor inconclusive, Pf growth 48h 13µM
Cc1ccc(S(=O)(=O)N2[C@H](c3cccc(Cl)c3)CC(=O)[C@@H]3CN(S(=O)(=O)c4ccccc4C)[C@H](c4ccc(Cl)cc4)C[C@@H]32)cc1	none (no result: Pf growth 96h, HCV inhibitor, Pf growth 48h)
COc1ccc2[nH]c(=O)c(CN(C(=O)c3cccnc3)c3ccc(C)cc3C)cc2c1	Pf growth 48h inconclusive
CCc1nc2c(OCC3COc4ccccc4O3)cccn2c1N(C)C(=O)c1cccs1 (stereo not given)	none (no result: Pf growth 96h, HCV inhibitor, Pf growth 48h)
CCC(Cc1ccccc1)NC(=O)CCn1cccc1 (stereo not given)	Pf growth 96h 5.9µM, HCV inhibitor inconclusive
CCN(CC)CCNC(=O)c1c(O)c2cccc3c2n(c1=O)CCC3	HCV inhibitor inconclusive, Pf growth 48h 1.85µM (no result: Pf growth 96h)
CCOc1ccccc1C(=O)OC(C)C(=O)Nc1ccc(S(=O)(=O)N2CCCC2)cc1 (stereo not given)	HCV inhibitor inconclusive, Pf growth 48h inconclusive
CC(C)(C)C(=O)[C@@H]1[C@@H]2C(=O)N(C3CCCCC3)C(=O)[C@@H]2[C@H]2c3ccccc3C=CN12	Pf growth 96h 15µM (no result: Pf growth 48h)
S=C(Nc1ccccn1)c1ccccn1	Pf growth 96h 6.57µM!, Pf growth 48h inconclusive
CC(O)CNCCNCc1c(OCc2ccccc2)ccc2ccccc12 (stereo not given)	Pf growth 96h 2.3µM, HCV inhibitor inconclusive, Pf growth 48h 1.9µM
CCOc1ccc(NC(=O)CN(C)C(=O)c2cccc(S(=O)(=O)N3CCN(C)CC3)c2)cc1OCC	none (no result: Pf growth 96h, Pf growth 48h)
COc1ccc(-c2nnc3ccc(SC(C(C)=O)C(C)=O)nn23)cc1OC	Pf growth 96h inconclusive, Pf growth 48h 9.3µM
CC(C)Oc1ccc(S(=O)(=O)N2CCOCC2)cc1NC(=O)c1ccc(N2CCCC2=O)cc1	Pf growth 96h 1.3µM, Pf growth 48h 4.1µM
O=C(CCC(=O)Nc1ccc(F)cc1)N/N=C/c1ccccc1	Pf growth 96h 1.47µM
CCOc1ccc(Nc2nc3cc(S(=O)(=O)CC)ccc3o2)cc1	Pf growth 96h 13.1µM
O=[N+]([O-])c1cc(F)cc(F)c1Nc1cc(F)cc(F)c1	AMA1-RON2 inh inconclusive (no result: Pf growth 96h, Pf growth 48h)
CCOc1ccc(CCNC(=O)c2cn(C)c3ccc(S(=O)(=O)N4CCOCC4)cc3c2=O)cc1OCC	Pf growth 96h inconclusive, Pf growth 48h 12µM
O=C(c1cn(-c2ccccc2)nc1-c1cccnc1)N1CCN(S(=O)(=O)c2ccc(Cl)cc2)CC1	none (no result: Pf growth 96h, Pf growth 48h)
N/C(=N/O)c1nc(N2CCCC2)nc(N(c2ccccc2)c2ccccc2)n1	Pf growth 96h inconclusive, HCV inhibitor inconclusive, Pf growth 48h inconclusive
O=C(Nc1ccc(F)cc1)C1C(c2ccccc2)C1(Cl)Cl (stereo not given)	none
O=C(NC1CCCCC1)N1CCCCCC1	none
O=C(COc1ccc(F)cc1)N1CCCCCCC1	Pf growth 96h inconclusive
COCCCNC(=O)c1sc2ncnc(N3CCc4ccccc4C3)c2c1C	Pf growth 96h 6.6µM, HCV inhibitor inconclusive, Pf growth 48h inconclusive
CC(C)CNC(=O)C1(C)CCN1C(=O)c1ccc(C(C)(C)C)cc1 (stereo not given)	none (no result: Pf growth 96h, HCV inhibitor, Pf growth 48h)
COc1ccc(CCNC(=O)C2CCN(Cc3nc(-c4cccc(Cl)c4)oc3C)CC2)cc1OC	Pf growth 96h inconclusive, HCV inhibitor inconclusive, Pf growth 48h inconclusive
Cc1cccc(OCc2nnc(SCC(=O)Nc3ccc(C)c(Cl)c3)o2)c1	none
CCCS(=O)(=O)NC(=O)C1(C)CCCN(C(=O)c2ccco2)C1 (stereo not given)	none (no result: Pf growth 96h, HCV inhibitor, Pf growth 48h)
O=C(CCCCCNC(=O)c1ccccc1)N/N=C/c1ccc(F)cc1	Pf growth 96h inconclusive, Pf growth 48h 13.1µM
Cc1ccc(NC2CCCN(C(=O)CN3C(=O)c4ccccc4C3=O)C2)cc1C (stereo not given)	Pf growth 96h 14.7µM, Pf growth 48h inconclusive
O=C(Nc1cccc(Cl)c1)Nc1ccnc(-c2cccnc2)n1	HCV inhibitor inconclusive, Pf growth 48h 10µM
COc1ccc(COC(=O)c2ccc(S(=O)(=O)N3CCCCC3)cc2)cc1OC	Pf growth 96h inconclusive, Pf growth 48h inconclusive
O=C(COc1coc(CN2CCc3ccccc3C2)cc1=O)Nc1cccc([N+](=O)[O-])c1	Pf growth 96h inconclusive, HCV inhibitor inconclusive, Pf growth 48h 12µM
CCOC(=O)C1CCCCN1S(=O)(=O)c1ccc2c(c1)CC(C)N2C(=O)C1CCC1 (stereo not given)	HCV inhibitor inconclusive, Pf growth 48h inconclusive
Nc1ncnc2c1ncn2[C@@H]1O[C@H](CNC(=O)[C@H](N)Cc2cscn2)[C@@H](O)[C@H]1O	none (no result: Pf growth 96h, Pf growth 48h)
Cc1ccc(C)c(C(=O)CN2C(=O)NC3(CCc4ccccc43)C2=O)c1 (stereo not given)	Pf growth 96h 15µM, Pf growth 48h inconclusive
COc1ccc(CCN(C)CC(O)COC(c2ccc(F)cc2)c2ccc(F)cc2)cc1OC (stereo not given)	Pf growth 96h 10µM, HCV inhibitor inconclusive, Pf growth 48h 13µM
CC(C)Oc1ccc(S(=O)(=O)N2CCOCC2)cc1NC(=O)C1=NN(c2ccccc2)C(=O)CC1	Pf growth 96h 1.7µM, HCV inhibitor inconclusive, Pf growth 48h 3.7µM
CCOC(=O)Cc1nc2ccccc2n(CC#N)c1=O	none
CC(=C/c1ccccc1)/C=N/n1c(C)n[nH]c1=S	Pf growth 96h 12µM
CC(C)c1ccc(/C=C(\NC(=O)c2ccccc2)C(=O)NCCCN2CCOCC2)cc1	none
